About 530 (0.24%) of roughly 220,000 compounds were called active. The sample as a whole holds a higher share of actives than the screen did. Measured potencies and affinities stand elsewhere. A number with no mark means an inactive call. Rule as the data show it: active = inhibition above about 13%; inconclusive = no clear call, values can overlap the other calls; inactive = below that.

In the experiment the target is Bifunctional protein GlmU (Mycobacterium tuberculosis (strain ATCC 25618 / H37Rv)) (UniProt P9WMN3). The experiment is described as follows: inhibition of mycobacterial GlmU enzyme – biochemical, glucosamine-1-phosphate acetyltransferase (AID 1376).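 Also: 0% = complete reaction with vehicle and 100% = reaction without substrate.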 Particulars: M. tuberculosis GlmU acetyltransferase enzyme assay; stronger effect = higher value;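 tested at 30 µM in the primary screen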.
Sequence of Bifunctional protein GlmU (Mycobacterium tuberculosis (strain ATCC 25618 / H37Rv)) (P9WMN3 whole entry, looked up): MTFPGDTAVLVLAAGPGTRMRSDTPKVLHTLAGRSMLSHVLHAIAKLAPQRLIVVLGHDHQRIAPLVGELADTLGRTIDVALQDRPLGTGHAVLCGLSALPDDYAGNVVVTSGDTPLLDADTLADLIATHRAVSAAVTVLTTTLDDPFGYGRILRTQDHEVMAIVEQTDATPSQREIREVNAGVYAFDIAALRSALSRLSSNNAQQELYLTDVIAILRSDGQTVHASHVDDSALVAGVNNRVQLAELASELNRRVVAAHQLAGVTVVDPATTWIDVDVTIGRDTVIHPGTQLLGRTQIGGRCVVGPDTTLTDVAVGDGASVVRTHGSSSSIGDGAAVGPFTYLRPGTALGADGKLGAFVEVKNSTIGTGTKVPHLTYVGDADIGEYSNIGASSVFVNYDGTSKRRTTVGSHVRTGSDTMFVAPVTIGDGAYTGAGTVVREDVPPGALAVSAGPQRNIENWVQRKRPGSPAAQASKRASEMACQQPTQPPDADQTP
`O=c1c2c([nH]c3ccccc13)CCCC2`: the inhibition (in general, the drop in the measured response relative to a control, in per cent) is 1.46%.
As to `Cc1occc1-c1n[nH]c(=S)n1-c1ccccc1`, the inhibition is 12.8% (active).
As to `N#C/C(=C\c1ccc([N+](=O)[O-])cc1)c1ccccn1`, the inhibition is 3.91%.
Regarding `COc1ccc(C(=O)N2CCCC(c3nc(-c4cccs4)no3)C2)cc1` (configuration not stated), the inhibition is -2.88%.
Consider `COc1ccc(CN2C(=O)/C(=C/c3ccc(-c4ccc(Cl)c(C(=O)O)c4)o3)SC2=S)cc1`, for which the inhibition was 9.33%.
For the molecule `Cc1ccc(CNC(=O)CCS(=O)(=O)c2ccc(C)cc2)cc1`, the inhibition is -0.32%.
On to `CC(C)CCNc1nnnc2c1sc1nc(N3CCOCC3)c3c(c12)CC(C)(C)SC3`, for which the inhibition was 2.31%.
Consider `CCn1c2ccccc2c2cc(NC(=O)CSc3nnc(-c4ccc(OC)c(OC)c4)n3N)ccc21`, for which the inhibition is 3.95%.
On to `CCc1nnc(NC(=O)CSc2nc3c(c(=O)n2C)SC(C)C3)s1` (configuration not stated), for which the inhibition is 3.46%.
Consider `O=C(O)c1ccc2c(c1)C(=O)/C(=C/c1ccccc1)C2=O`, for which the inhibition is 18.9%.
In the case of `CC(=O)N1CCC(Nc2ccc(C)cc2)CC1`, the inhibition is 14% (active).
As to `CCC(C)(C(=O)NC1CCCCC1)N(C)C(=O)c1ccccn1` (configuration not stated), the inhibition is 14.8% (active).
Turning to `COc1ccc(C(=O)Cc2ccc(F)cc2)c(OC)c1`, the inhibition is 8.08%.
For `Cc1nn(-c2ccc(Cl)cc2)c(NC(=O)C(C)C)c(-c2ccccc2)c1=O`, the inhibition was -2.2%.
As to `COc1cc(/C=C2\CC/C(=C\c3cc(OC)c(O)c(OC)c3)C2=O)cc(OC)c1O`, the inhibition was 14.3% (active).
For the molecule `C=CCOc1c2ccc(C(=O)NCc3ccc(C)cc3)cc2nn1C`, the inhibition was 1.15%.
As for `CC(=O)c1ccc(N2CCN(C(=O)Nc3cccc(F)c3)CC2)cc1`, the inhibition is -1.45%.
Turning to `CCOC(=O)c1ccc(N2N=C(C)/C(=C/C=C/c3ccco3)C2=O)cc1`, the inhibition was 3.89%.
As to `COc1ccccc1C(=O)NCCCN1CCCC1=O`, the inhibition is -0.52%.
Consider `Cc1[nH]c(=O)[nH]c(=O)c1/C=N/NC(=O)CCNC(=O)OC(C)(C)C`, for which the inhibition was -1.18%.
`COc1ccc(CC(=O)N/N=C/c2ccc(-c3cccc(C(=O)O)c3)o2)cc1OC`: the inhibition was 9.43%.
On to `COc1ccc(OC)c(-c2c3cc(O)c(=O)cc-3oc3cc(O)c(O)cc23)c1`, for which the inhibition was 14.7% (active).
As to `Cc1occc1C(=O)N/N=C/c1ccccc1[N+](=O)[O-]`, the inhibition is -3.47%.
`O=[N+]([O-])c1ccc(N2CCN(CCO)CC2)c2ncccc12`: the inhibition is -1.16%.
As to `C=CCn1c(=O)c2ccccc2n2c(SCC(N)=O)nnc12`, the inhibition is -2.87%.
In the case of `c1ccc2oc(-c3[nH]ncc3CN3CCSCC3)cc2c1`, the inhibition is 0.41%.
With `CC(C)C(=O)N1N=C2CCCCC2C1(O)C(F)(F)F` (configuration not stated), the inhibition is -2.41%.
Take `Cc1c(C(=O)O)cccc1-n1c(C)cc(/C=N/Nc2ccc([N+](=O)[O-])cn2)c1C`: the inhibition was 3.53%.
As for `O=C(O)c1cc(-c2ccc(/C=N/NC(=S)Nc3ccccc3)o2)ccc1Cl`, the inhibition is 10.1%.
The same measure for `COc1ccc(NS(=O)(=O)c2cccc(C(=O)NNC(=O)NCCCl)c2)cc1`: -0.61%; for `O=[N+]([O-])c1cccc(/C=N/n2c(COc3ccccc3)n[nH]c2=S)c1`: 9.99%.
Regarding `ON=Cc1cccn1-c1ccccc1`, the inhibition was 2.34%.
As for `CCn1cc(CNCc2cn[nH]c2-c2cc3ccccc3o2)cn1`, the figure is 1.28%; as for `CCN(CCNC(=O)Cn1cc2c(n1)CCCC2)c1ccccc1`, -0.86%.
On to `COc1cc2c(cc1O)C(SC)=NC(C)(C)C2`, for which the inhibition was 14.9% (active).
On to `Cc1ccccc1Oc1ccc(NC(=O)C2CC=CCC2C(=O)O)cc1` (configuration not stated), for which the inhibition was 3.98%.
As for `COc1cccc(OC)c1C(=O)NC(=S)NNC(=O)[C@H]1C[C@@H]1c1ccccc1`, the inhibition was 3.93%.
Consider `CCc1nc2ccccc2[nH]1`, for which the inhibition was -1.65%.
As for `COc1cc(/C=C2\SC(c3ccc(C)cc3)=NC2=O)cc(OC)c1O`, the inhibition was 5.86%.
With `CNC(=S)N1CCN(C(=O)c2ccco2)CC1`, the inhibition was 2.06%.
With `O=[N+]([O-])c1ccc2c(c1)C(N1CCOCC1)/C(=C/COc1ccc(Cl)cc1Cl)O2` (configuration not stated), the inhibition is -0.92%.
As for `COc1ccc(-c2ccc(-c3noc(-c4cccc(OC)c4)n3)c(OC)n2)cc1`, the inhibition was 14% (active).
Take `Cc1ccc(OCC(=O)N/N=C\c2ccc(C)o2)c(C)c1`: the inhibition is 1.64%.
For `COc1cc(C(=O)O)ccc1Cl`, the inhibition was 1.44%.
For `O=c1/c(=C/c2ccccc2)sc2nnc(-c3cccs3)n12`, the inhibition is 0.67%.
As for `Cc1cc(C(F)F)n2ncc(C(=O)NCc3ccccc3)c2n1`, the figure is 1.36%.
Take `CC(C)c1nnc(NC(=O)CCC(=O)N2CCN(Cc3ccccc3)CC2)s1`: the inhibition is 3.04%.
With `O=C(CSc1nnc(Cc2cccs2)n1-c1ccc(Cl)cc1)NCc1ccc2c(c1)OCO2`, the inhibition was 12.9% (active).
As for `CCCN1C(=O)c2cc(C(=O)Nc3ccc(OC)cc3OC)ccc2C1Nc1ccc(OC)cc1OC` (configuration not stated), the figure is -6.94%; as for `COc1cc(C(=S)N2CCCC2)cc(Cl)c1OCC(=O)Nc1ccc(C)cc1C`, -4.86%.
In the case of `CN1CCN(CCOc2ccc(Cl)c(Cl)c2)CC1`, the inhibition was -3.6%.
As to `CN1C(=O)/C(=C/c2coc3ccc(O)cc3c2=O)SC1=S`, the inhibition is 2.74%.
On to `O=C(O)CCCCCCCC(=O)O`, for which the inhibition was -3.59%.
Regarding `CCOC(=O)C1=C2N(C)c3ccccc3N2CCC1=O`, the inhibition is 0.79%.
Consider `C#CC[N+](C)(C)CCCCCCCCCC`, for which the inhibition was -5.84%.
On to `CC(=O)Nc1ccc(OCC(O)CN2CCN(c3cccc(Cl)c3)CC2)cc1` (configuration not stated), for which the inhibition was -0.54%.
Take `CCOC(=O)N1CCN(C(=O)CN(c2ccc(OCc3ccccc3)cc2)S(C)(=O)=O)CC1`: the inhibition was 4.38%.
For the molecule `Cc1ccc(NC(=O)Cc2sc(C)nc2-c2ccc(C)cc2)cc1`, the inhibition is -0.58%.
Regarding `CC1=C(C#N)C(=O)N(C2CCS(=O)(=O)C2)C(=O)/C1=C\c1ccco1` (configuration not stated), the inhibition is 25.3% (active).
On to `CCCCNC(=O)c1ccc(S(=O)(=O)c2ccc(Cl)cc2)c(NC(C)=O)c1`, for which the inhibition was 14% (active).
Regarding `Cc1ccc(/C=N\NC(=O)C2CC(=O)N(c3ccccc3)C2)o1` (configuration not stated), the inhibition is 3.39%.
As for `Cc1cc(Cl)c(OCCN2C(=O)NC(C)(C)C2=O)c(Br)c1`, the figure is -1.37%.
Turning to `CCNCCNc1ccc(Cl)cc1[N+](=O)[O-]`, the inhibition is 0.23%.
With `CN(C)C(=S)NC(C)(C)C`, the inhibition was 1.31%.
With `C/C(=N\O)c1cc(Cl)cc(Cl)c1O`, the inhibition is -5.49%.
Turning to `Fc1ccc(OCc2nn3c(Cn4nnc5ccccc54)nnc3s2)cc1`, the inhibition is 3.23%.
Take `N#Cc1c(Nc2ccccc2)s[nH]c1=O`: the inhibition is 14.2% (active).
Take `Cc1cccc(NC(=S)NNC(=O)c2csc3c2CCC(C)C3)c1` (configuration not stated): the inhibition is 2.66%.
Regarding `COc1ccc(CC(=O)Nc2c3c(nn2-c2cccc(C)c2C)CS(=O)C3)cc1` (configuration not stated), the inhibition is 0.63%.
For the molecule `O=C(O)COc1c(Cl)cc(/C=C2\NC(=O)NC2=O)cc1Br`, the inhibition was 3.85%.
`Cc1ccc(N2C(=O)c3cccc4c(C(=O)O)ccc(c34)C2=O)cc1`: the inhibition is -2.11%.
The same measure for `Cc1cccc(N=Nc2cnc(N)s2)c1`: 4.97%; for `Cc1cc(C)c(C#N)c(SC2CCCCC2=O)n1` (configuration not stated): 0.86%.
As for `O=C(O)c1cc(O)c2c(c1)C(=O)c1cc(O)cc(O)c1C2=O`, the figure is 13.3% (active); as for `COc1cc(/C=c2\sc3n(c2=O)C(c2ccccc2)C(c2ccccc2)=NN=3)ccc1O` (configuration not stated), -0.15%.
For `O=[N+]([O-])c1ccc(NCc2ccccc2)c2nonc12`, the inhibition was 0.67%.
In the case of `COc1ccc(COc2ccccc2C(N)=O)cc1F`, the inhibition is 3.33%.
For the molecule `CC1=C(C(=O)Nc2ccccn2)C(c2ccc(Br)cc2)NC(=S)N1` (configuration not stated), the inhibition is 14.3% (active).
As for `COc1cccc(C2Nc3c(F)cc(Br)cc3C3C=CCC32)c1OC` (configuration not stated), the figure is 0.44%; as for `COc1ccccc1NC(=O)c1cccc(S(=O)(=O)N2CCOCC2)c1`, 0.03%; as for `CS(=O)(=O)N(Cc1ccco1)Cc1ccccc1Cl`, 1.25%.
As for `COc1ccc(NCN2C(=O)C3C4C=CC(C4)C3C2=O)cc1` (configuration not stated), the figure is 0.26%.
As to `Cc1ccc(S(=O)(=O)N(C)C/N=C(\N)N[N+](=O)[O-])cc1`, the inhibition was -3.35%.
Take `Cc1csc(OCc2ccc(C#N)cc2)n1`: the inhibition is 4.28%.
The same measure for `NC(=O)c1ccccc1NC(=O)Nc1cccc2ccccc12`: -1.2%; for `Cc1cc(N2CCOCC2)ccc1/C=C1/SC(=O)NC1=O`: -0.05%; for `COc1ccc(C2C(C(C)=O)=C(O)C(=O)N2c2cccnc2)c(OC)c1` (configuration not stated): 12.9% (active).
As to `Cc1cc(/C=c2/sc3nc4ccccc4n3c2=O)c(C)n1-c1ccccn1`, the inhibition is 6.87%.
With `Cc1ccc(NC(=O)CS(=O)CC(=O)NC2CCN(Cc3ccccc3)CC2)c(C)c1` (configuration not stated), the inhibition is 5.17%.
As for `CCN(c1ccccc1)S(=O)(=O)c1ccc(OC)c(NC(=O)CN(C)C)c1`, the figure is -3.46%.
With `COC(=O)c1ccc(OCCOc2ccc(C(=O)OC)cc2)cc1`, the inhibition was -4.5%.
On to `O=c1cc(Cl)[nH]c(=O)n1CCNc1ncc(C(F)(F)F)cc1Cl`, for which the inhibition was -0.65%.
